KCNQ2 inh – KCNQ2 (rat) channel inhibition. 310,000 compounds, 1.1% hits. B-score at 10 µM. CHO-K1 KCNQ2, FluxOR thallium flux, 20 min; hits give low values;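 active = fluorescence ratio B-score at most minus 3 library SDs, with starting brightness B-score within 2 library SDs, cut at about -5.5 in these data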
KCNQ2 pot – potentiators of rat KCNQ2 potassium channel; 310,000 compounds, 0.54% hits; B-score at 10 µM; CHO-K1 KCNQ2, FluxOR thallium flux fluorescence; hits give high values; AID 2239;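 active = fluorescence ratio B-score at least 3 SD of library B-scores, with initial fluorescence B-score within 3 of them, cut at about 5.3 in these data; same plate scores as AID 2156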;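 also: B-score of peak minus minimum over baseline fluorescence ratio after K+ and Tl+ stimulus; positive B-score means potentiation of KCNQ2 with more thallium influx and brighter signal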
Kir21 conf inh – confirmation of mouse Kir2.1 potassium channel inhibitors | shares compounds with KCNQ2 pot | Kir2.1-expressing cells, FluxOR thallium flux fluorescence; hits give low values | Tl flux remaining, % of negative control (hits give low values), % at 10 µM | 2,300 compounds, 41% hits | AID 2032;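 active = Primary-screen hit whose thallium flux fell at least 3 control SD below untreated wells in both duplicates, with normal baseline fluorescence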;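 also: 0% = blank wells without stimulus and 100% = stimulated no-compound controls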
HEK293 Tl flux – counter-screen for Kir2.1 inhibitors: effect in parental HEK293 cells; FluxOR signal as % of negative control (100 = no effect), % at 10 µM; FluxOR thallium flux fluorescence; 0% = unstimulated blank wells; 2,300 compounds, 19% hits; shares compounds with KCNQ2 pot;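 active = dye signal at least 3 control SD above or below untreated wells in both duplicates, raw fluorescence within 3, either direction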;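 also: percent is based on the flux ratio of peak minus minimum fluorescence over baseline F0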
CHO-K1 Tl ctr – alters thallium flux in parental CHO-K1 cells, KCNQ2 counter-screen. activity increase over 3SD of controls, % at 10 µM. FluxOR thallium flux fluorescence; zero = vehicle mean+3SD, 100% = vehicle-minus-blank window. shares compounds with KCNQ2 pot. 1,200 compounds, 43% hits;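 active = signal rise of at least 3 SD above the untreated control mean, in both duplicate wells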;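 also: counter screen of KCNQ2 potentiator hits so any rise reflects channel-independent effects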
KCNQ1 sel pot – human KCNQ1 counter-target activity of KCNQ2 potentiators. shares compounds with KCNQ2 pot. CHO KCNQ1 stable, FluxOR thallium flux fluorescence; beyond 3SD, as % of vehicle-control signal. activation over 3SD threshold, % at 10 µM. 1,200 compounds, 28% hits;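 active = fluorescence ratio rise of at least 3 SD of vehicle wells above their mean, in both replicate wells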;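 also: 0% = vehicle mean plus 3 SD and 100% = vehicle minus unstimulated blank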
Target sequence (P51787 whole entry, looked up): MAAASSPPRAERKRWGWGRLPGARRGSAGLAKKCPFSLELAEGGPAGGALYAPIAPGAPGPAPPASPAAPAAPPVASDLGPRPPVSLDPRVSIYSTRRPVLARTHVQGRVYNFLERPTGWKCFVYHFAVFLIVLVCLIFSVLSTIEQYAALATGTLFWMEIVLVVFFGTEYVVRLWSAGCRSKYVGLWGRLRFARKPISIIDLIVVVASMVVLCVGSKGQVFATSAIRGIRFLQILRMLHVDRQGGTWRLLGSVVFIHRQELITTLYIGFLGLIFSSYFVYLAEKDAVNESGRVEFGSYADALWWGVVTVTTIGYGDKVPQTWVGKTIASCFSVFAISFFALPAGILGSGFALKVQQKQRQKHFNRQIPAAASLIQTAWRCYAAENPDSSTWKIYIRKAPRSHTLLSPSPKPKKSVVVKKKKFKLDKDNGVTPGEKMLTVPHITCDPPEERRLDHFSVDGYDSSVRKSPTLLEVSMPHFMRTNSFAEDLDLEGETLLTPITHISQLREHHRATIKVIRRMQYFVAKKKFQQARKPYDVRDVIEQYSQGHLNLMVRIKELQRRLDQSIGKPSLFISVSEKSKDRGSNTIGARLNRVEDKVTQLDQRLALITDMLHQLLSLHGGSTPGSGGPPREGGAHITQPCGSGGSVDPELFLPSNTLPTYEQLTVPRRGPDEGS
KCNQ2 pot confirm – rat KCNQ2 channel potentiator confirmation; potentiation, less the hit threshold, % at 10 µM; CHO-KCNQ2 cells, FluxOR thallium flux fluorescence; 1,200 compounds, 68% hits; AID 2287; shares compounds with KCNQ2 pot;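 active = fluorescence ratio rising 3 SD or more over the vehicle control mean in both replicates, plus primary screen hit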;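 also: peak minus minimum thallium fluorescence divided by baseline after K/Tl stimulus; 0% = vehicle mean plus 3 SD and 100% = vehicle minus unstimulated blank difference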
Kir21 spec – tests whether KCNQ2 potentiators also affect mouse Kir2.1; AID 2345; activity over 3SD threshold, % at 10 µM; 1,200 compounds, 2% hits; shares compounds with KCNQ2 pot; HEK293 Kir2.1, FluxOR thallium flux fluorescence;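 active = fluorescence ratio rise of at least 3 SD above the vehicle-control mean, seen in both replicates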;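 also: 0% = vehicle mean plus 3 SD and 100% = vehicle minus no-stimulus blank window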
KCNQ2 W236L pot – rat KCNQ2 W236L mutant potentiation by KCNQ2 potentiators. current increase over 3SD of negative controls (%), hits give high values, % at 25 µM. 940 compounds, 10% hits. AID 2558. shares compounds with KCNQ2 pot. CHO KCNQ2-W236L, automated patch clamp current;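 active = current increase at least 3 SD of the untreated controls above them in both duplicate recordings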
* = called active by the depositor; i = inactive; · = no result given. In the library only some 1.6% were active in any assay of this set; here they are far more common.

SMILES	KCNQ2 inh	KCNQ2 pot	Kir21 conf inh	HEK293 Tl flux	others
O=c1[nH]c(-c2ccc(Cl)cc2)cs1	i	·	·	·
COc1ccc(CCC(=O)N/N=C(\C)c2ccc3c(c2)OCO3)cc1	i	·	·	·
COc1ccc(-c2cc(C(=O)N3CCCC3)c3ccccc3n2)cc1OC	i	0.4	·	·
Cc1[nH]n(-c2ccccc2)c(=O)c1CCO	i	0.23	·	·
O=C(Cn1c2c(c(-c3ccccc3)cc1=O)CCCC2)N1CCCCCC1	i	8.4*	i	i	CHO-K1 Tl ctr=34*;KCNQ1 sel pot=19*;KCNQ2 pot confirm=12*;Kir21 spec=-32;KCNQ2 W236L pot=i
COc1ccccc1NS(=O)(=O)c1ccc(-c2cnc(C3CC3)o2)cc1	i	·	·	·
CCCCN1C2=NC(c3ccccc3)CN2c2ccccc21 (centres undefined)	i	·	·	·
Cc1snnc1C(=O)NC(=S)Nc1ccccc1	i	6*	i	239%*	CHO-K1 Tl ctr=-22;KCNQ1 sel pot=-14;KCNQ2 pot confirm=34*;Kir21 spec=-17;KCNQ2 W236L pot=i
CC(OC(=O)c1ccccc1)C(=O)NCCC1=CCCCC1 (centres undefined)	i	1.2	·	·
CCC(=O)N1CCN(c2cc(N3CCCC3)c(F)cc2[N+](=O)[O-])CC1	i	0.05	·	·
CC(C)Oc1cccc(C(=O)Nc2ccccc2N2CCOCC2)c1	i	·	·	·
C/C=C/c1ccc(OCC(O)CNCCc2ccc(OC)cc2)c(OC)c1 (centres undefined)	i	·	i	i
COc1cc(-c2cc(C(=O)Nc3ccc(N4CCOCC4)cc3)c3ccccc3n2)cc(OC)c1OC	i	·	·	·
COC(=O)c1cc(OC)c(OC)cc1N1C(=O)CC(C)(C)CC1=O	i	1.4	·	·
O=C(CSc1nnc(-c2c[nH]c3ccccc23)o1)N(Cc1ccccc1)c1ccc(F)cc1	i	·	·	·
COc1ccc(NC(=O)NCCCN2CCC(Cc3ccccc3)CC2)cc1	i	·	·	·
Cc1sc2cc3c(c(C(=O)c4ccccc4)[n+]2c1C)-c1cccc2cccc-3c12	-8.2*	-8.2	27%*	64%*
CCNC(=S)/N=C(/Nc1ccccc1)Nc1nc(C)cc(C)n1	i	0.68	i	i
CN(CC(=O)Nc1ccc(N2CCOCC2)cc1)C(=O)CCNC(=O)c1ccc(Br)cc1	i	0.26	·	·
S=c1[nH]nc(COc2ccccc2)n1/N=C/c1c(Cl)cccc1Cl	i	·	·	·
Cc1ccccc1Nc1nc(N)c2ccccc2n1	i	0.58	·	·
CCOC(=O)COc1cc(N)c(Cl)cc1Cl	i	0.24	·	·
Cc1cc(OCCCCOc2ccc(S(N)(=O)=O)c(C)c2)ccc1S(N)(=O)=O	i	·	·	·
CC(=O)c1c(N2CCN(Cc3ccccc3)CC2)[nH]c(-c2ccccc2)nc1=S	i	6.2*	i	208%*	CHO-K1 Tl ctr=-18;KCNQ1 sel pot=54*;KCNQ2 pot confirm=2.3*;Kir21 spec=-35;KCNQ2 W236L pot=i
CCOC(=O)N1CCN(C(=O)C2CCC(=O)N(CCCN3CCCC3=O)C2)CC1 (centres undefined)	i	1.7	·	·
SMILES	KCNQ2 inh	KCNQ2 pot	Kir21 conf inh	HEK293 Tl flux	others
CC1=C(C(=O)OC2CCCCCCC2)C(c2cccc(O)c2)NC(=O)N1 (centres undefined)	i	20*	i	i	CHO-K1 Tl ctr=0;KCNQ1 sel pot=-7;KCNQ2 pot confirm=82*;Kir21 spec=-19;KCNQ2 W236L pot=29%*
CCCCNc1c(-c2cccc(-c3cc(C(C)=O)cs3)c2)nc2ccc(C)cn12	i	·	·	·
CC(=O)n1cc(C(C[N+](=O)[O-])SCCN)c2ccccc21 (centres undefined)	-7.3*	-7.3	50%*	76%*
COc1ccc(C[C@H]2CN3C(=NC[C@H]3Cc3ccccc3)N2CCNC(=O)c2ccc(C)c(Br)c2)cc1	i	·	28%*	i
COc1cccc(NC(=O)COc2ccc(C(=O)N3CCN(C)CC3)cc2)c1	i	2.2	·	·
COC(=O)c1sc(NC(=S)NC(=O)c2ccccc2C)nc1C	i	12*	i	302%*	CHO-K1 Tl ctr=-4;KCNQ1 sel pot=33*;KCNQ2 pot confirm=47*;Kir21 spec=-37;KCNQ2 W236L pot=i
O=C(N/N=C/c1sc(N2CCOCC2)nc1-c1ccccc1)c1ccccc1F	i	·	·	·
CCOC(=O)C1=NN(C(=O)Cc2ccccc2)C(O)(c2ccc(Cl)cc2)C1 (centres undefined)	i	·	·	·
Cc1c(NC(=S)NC(=O)c2sc3ccccc3c2Cl)cccc1C(=O)O	i	0.24	·	·
CCOc1ccc2nc(SCC(=O)Nc3ccc4[nH]c(=O)[nH]c4c3)[nH]c2c1	i	·	·	·
CCN(CC)C(=O)Cn1c(=O)oc2ccccc21	i	·	·	·
Cc1ccc(S(=O)(=O)NC2c3cccc4cccc(c34)C2Sc2nncn2C)cc1 (centres undefined)	i	1.5	·	·
O/N=C1\CCCc2c1nc(-c1ccccc1F)n2O	i	·	·	·
Cc1cc(NC(=O)CSc2nc3c(C)c(C)ccc3cc2C)no1	i	5.9*	i	i	CHO-K1 Tl ctr=-26;KCNQ1 sel pot=-8;KCNQ2 pot confirm=-11;Kir21 spec=-35
CC(C)(C)C(=O)/C(=C/c1ccncc1)n1cncn1	i	2.7	·	·
COc1ccccc1-n1c(SCC(=O)NCc2ccc3c(c2)OCO3)nc2cc([N+](=O)[O-])ccc21	i	·	·	·
CC1(C)Nc2ccc(O)cc2-c2c1ssc2=S	i	·	40%*	i
Cc1c(Cl)cccc1NC(=S)NC1CCN(C(C)C)CC1	i	0.62	·	·
S=C(NC1CCCCCC1)NC1CCCC1	i	0.57	·	·
O=c1[nH]sc2ccccc12	i	6.7*	i	i	CHO-K1 Tl ctr=8.6*;KCNQ1 sel pot=-10;KCNQ2 pot confirm=-8;Kir21 spec=-45;KCNQ2 W236L pot=i
COC(=O)CSc1nnc(CNc2ccc(Cl)cc2)n1Cc1ccccc1	i	·	·	·
O=c1c2ccccc2nc(-c2ccc(Cl)c(Cl)c2)n1O	i	15*	i	314%*	CHO-K1 Tl ctr=-13;KCNQ1 sel pot=-10;KCNQ2 pot confirm=50*;Kir21 spec=-30;KCNQ2 W236L pot=i
CC(C(=O)NCCS(=O)(=O)c1ccc(Br)cc1)S(=O)(=O)c1ccc(Cl)cc1 (centres undefined)	i	·	·	·
COc1cccc2sc(Nc3nnc(-c4cccs4)o3)nc12	i	10*	i	350%*	CHO-K1 Tl ctr=80*;KCNQ1 sel pot=-22;KCNQ2 pot confirm=50*;Kir21 spec=-19;KCNQ2 W236L pot=i
CC(Sc1ccccc1)C(=O)NCCc1ccccc1 (centres undefined)	i	·	·	·
CCN(CC)Cc1cc2[nH]c3c4ccc(Cl)cc4ncc3c2cc1OC	i	3	·	·
